Data from PubChem BioAssay (Tox21).
Values joined by “and” are separate entries in the source; they are usually repeats but may differ in a detail not shown here. Equal values may be shown once. Records with an inconclusive call do not appear. Where a structure was tested more than once in an assay, its records may differ in their call. Active and inactive are the calls of the source. Unless noted, calls follow the shape of the dose curve; as a rule, active = well fitted curve in the direction sought with a large enough effect in the repeat runs; inconclusive = weak or mixed curves; inactive = no such curve, though single readings can be large; an effect the other way counts as inactive or inconclusive.

Assays:
[1] = qHTS assay to identify small molecule agonists of the androgen receptor (AR) signaling pathway in the presence of an antagonist - cell viability counter screen (AID 1259379); also: nearly all actives have a fitted effect of over 25% in size; also: potency is read from the fitted curve at half-maximal effect
How it was run: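 MDA-kb2 human breast carcinoma cells (stable MMTV-luciferase, AR/GR responsive) were seeded 3,000 cells/well, pre-incubated 5 hr at 37C without CO2, then given 3.0uM nilutamide and compounds at 15 concentrations for 16 hr. Viability was read by CellTiter-Fluor fluorescence.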

[2] = qHTS assay to identify small molecule agonists of the estrogen receptor beta (ER-beta) signaling pathway - cell viability counter screen (AID 1259380); also: nearly all actives have a fitted effect of over 30% in size; also: potency is read from the fitted curve at half-maximal effect
How it was run: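 ER-beta-UAS-bla HEK293T cells in medium with 2% charcoal-stripped FBS were preincubated 6 hr at 37C, dosed with compound in DMSO for 16 hr, then after the bla read, CellTiter-Glo was added for 30 min at room temperature; luminescence recorded.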

[3] = qHTS assay to identify small molecule antagonists of the estrogen receptor beta (ER-beta) signaling pathway - cell viability counter screen (AID 1259382); also: nearly all actives have a fitted effect of over 55% in size; also: potency is read from the fitted curve at half-maximal effect
How it was run: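 ER-beta-UAS-bla HEK293T cells (2,000/well, 2% charcoal-stripped FBS) were pre-incubated 6 hr at 37C, then given compound plus 1nM final 17-beta-estradiol for 16 hr. Viability was read in the same wells by CellTiter-Glo luminescence after 30 min at room temperature.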

[4] = qHTS assay to identify small molecule agonists or antagonists of the thyroid stimulating hormone receptor (TSHR) signaling pathway - wild type cell line counter screen (AID 1259384; calls by dose curve)
How it was run: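 Wild-type HEK293 cells were plated 18 h at 37 C/5% CO2, pin-dosed with compound plus Ro20-1724 medium, held 30 min at room temperature, then given cAMP-d2 and anti-cAMP-cryptate; fluorescence was read after 1 h. Fifteen concentrations, triplicate.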

[5] = target: Thyrotropin receptor (Homo sapiens) (UniProt P16473); assay: qHTS assay to identify small molecule antagonists of the thyroid stimulating hormone receptor (TSHR) signaling pathway (AID 1259385; calls by dose curve; also: nearly all actives have a fitted effect of over 20% in size; also: potency is read from the fitted curve at half-maximal effect)
How it was run: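 TSHR-HEK293 cells were plated and held 18 h at 37C/5% CO2, then given compound plus Ro20-1724 and stimulated with TSH at 1.5 ng/mL final. After 30 min at room temperature, cAMP was detected with cAMP-d2/anti-cAMP-cryptate (1 h) by fluorescence.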

[6] = qHTS assay to identify small molecule agonists of the estrogen receptor alpha (ER-alpha) signaling pathway in the presence of an antagonist - cell viability counter screen (AID 1259386);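 also: cells exposed to compounds for 22 h at 37 °C before the viability read; nearly all actives have a fitted effect of over 30% in size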; also: potency is read from the fitted curve at half-maximal effect
How it was run: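 VM7Luc4E2 cells (endogenous full-length ER-alpha, 4×ERE-luciferase) were held 5 days in phenol red-free medium with 10% charcoal-stripped FBS, plated, then given 10.0nM ICI-182,780 and compounds at 15 concentrations for 22hr at 37C; viability read by CellTiter-Fluor fluorescence.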

[7] = target: Progesterone receptor (Homo sapiens) (UniProt P06401); assay: qHTS assay to identify small molecule agonists of the progesterone receptor (PR) signaling pathway (AID 1346784; calls by dose curve; also: nearly all actives have a fitted effect of over 30% in size)
How it was run: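 PR-UAS-bla HEK 293T cells carrying a UAS-driven beta-lactamase reporter were seeded in medium with 2% charcoal-stripped FBS, preincubated 6 hr at 37C, then exposed to compounds in DMSO for 16 hr; agonism was read by LiveBLAzer B/G FRET fluorescence.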

[8] = target: Progesterone receptor (Homo sapiens) (UniProt P06401); assay: qHTS assay to identify small molecule antagonists of the progesterone receptor (PR) signaling pathway (AID 1346795; active = well fitted inhibition curve with a large enough effect in the signal ratio in the repeat runs, not every such curve was filed as active; the % refers to the signal ratio; also: potency is read from the fitted curve at half-maximal effect)
How it was run: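 PR-UAS-bla HEK293T cells carrying a UAS-driven beta-lactamase reporter were plated in medium with 2% charcoal-stripped FBS and rested 6 hr at 37C. Compounds were added with 1 nM R5020 (final) for 16 hr, then FRET substrate loaded 2 hr at room temperature.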

[9] = qHTS assay to identify small molecule antagonists of the TGF-beta/Smad signaling pathway - cell viability counter screen (AID 1346824); also: nearly all actives have a fitted effect of over 50% in size
How it was run: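 SBE-bla HEK 293T cells were plated overnight at 37 C, then given compounds in DMSO plus TGF-beta1 (added as 0.25 ng/mL solution) for 5 hr. After the bla read, CellTiter-Glo was added to the same wells and luminescence read after 30 min at room temperature.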

[10] = qHTS assay to identify small molecule agonists of the TGF-beta/Smad signaling pathway - cell viability counter screen (AID 1346829); also: nearly all actives have a fitted effect of over 45% in size; also: potency is read from the fitted curve at half-maximal effect
How it was run: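 CellTiter-Glo luminescence readout; SBE-bla HEK 293T cells, overnight plating, compound 5 hr at 37 C/5% CO2, then bla substrate 2 hr RT, then CellTiter-Glo 30 min RT.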

[11] = qHTS assay to identify small molecule agonists of the TGF-beta/Smad signaling pathway (AID 1346859; active = well fitted activation curve with a large enough effect in the signal ratio in the repeat runs, not every such curve was filed as active; the % refers to the signal ratio; also: series mostly up to about 77 µM)
How it was run: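 HEK 293T cells stably carrying a beta-lactamase reporter driven by the Smad binding element were seeded overnight, exposed to DMSO-dissolved compounds for 5 hr at 37 C, 5% CO2, then loaded with FRET substrate for 2 hr at room temperature.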

[12] = target: Thyrotropin-releasing hormone receptor (Homo sapiens) (UniProt P34981); assay: qHTS assay to identify small molecule antagonists of the thyrotropin-releasing hormone receptor (TRHR) signaling pathway (AID 1346877; active = well fitted inhibition curve with a large enough effect in the repeat runs, not every such curve was filed as active; also: potency is read from the fitted curve at half-maximal effect)
How it was run: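 TRHR-expressing HEK293 cells were seeded, cultured 18 h at 37 °C, then loaded with calcium dye for 2 h. Compounds were pre-incubated 5 min at room temperature before 1 nM TRH (final) was added, and kinetic fluorescence was recorded for 3 min.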

[13] = target: Thyrotropin-releasing hormone receptor (Homo sapiens) (UniProt P34981); assay: qHTS assay to identify small molecule agonists of the thyrotropin-releasing hormone receptor (TRHR) signaling pathway (AID 1346891; calls by dose curve; also: series mostly up to about 58 µM)
How it was run: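 TRHR-expressing HEK293 cells were plated 18 h at 37 °C/5% CO2, loaded with calcium dye 2 h at 37 °C, then given compound in DMSO; fluorescence was read kinetically for 3 min at 1 s intervals.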

[14] = Human pregnane X receptor (PXR) small molecule agonists, qHTS cell viability counter screen (AID 1346977); also: nearly all actives have a fitted effect of over 50% in size; also: potency is read from the fitted curve at half-maximal effect
How it was run: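 PXR-Luc HepG2 cells in medium with 5% charcoal-stripped FBS were pre-incubated 5hr, then exposed to compounds for 24hr at 37C. Viability was read in the same wells by CellTiter-Fluor fluorescence, reagent added after 23hr with a 1hr incubation.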

[15] = Caspase-3/7 induction in HepG2 cells by small molecules, qHTS assay (AID 1346978); also: nearly all actives have a fitted effect of over 15% in size; also: potency is read from the fitted curve at half-maximal effect
How it was run: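 Wild-type HepG2 cells (2,000/well) were settled 5 h at 37 C, 5% CO2, then exposed to compounds in DMSO for 17 h. Caspase-3/7 activity was read by luminescence 30 min after adding Caspase-Glo 3/7 reagent at room temperature.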

[16] = qHTS assay to identify small molecule antagonists of the progesterone receptor (PR) signaling pathway - cell viability counter screen (AID 1346798); also: nearly all actives have a fitted effect of over 50% in size; also: potency is read from the fitted curve at half-maximal effect
How it was run: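 PR-UAS-bla HEK293T cells in medium with 2% charcoal-stripped FBS were treated with compounds plus R5020 for 16 hr at 37C. Cell viability was then read by CellTiter-Glo luminescence after 30 min at room temperature in the same wells.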

[17] = qHTS assay to identify small molecule agonists of the progesterone receptor (PR) signaling pathway - cell viability counter screen (AID 1346799; calls by dose curve; also: nearly all actives have a fitted effect of over 45% in size; also: potency is read from the fitted curve at half-maximal effect)
How it was run: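 PR-UAS-bla HEK293T cells, 3,000 per well in medium with 2% charcoal-stripped FBS, were preincubated 6 hr at 37C, then exposed to compounds for 16 hr; viability was read as CellTiter-Glo luminescence after 30 min at room temperature.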

[18] = target: Estrogen receptor (Homo sapiens) (UniProt P03372); assay: qHTS assay to identify small molecule agonists of the estrogen receptor alpha (ER-alpha) signaling pathway in the presence of an antagonist (AID 1259383; calls by dose curve; also: top concentration of the series differs between compounds; nearly all actives have a fitted effect of over 15% in size)
How it was run: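 VM7Luc4E2 cells (endogenous full-length ER-alpha, 4×ERE-luciferase) were precultured 5 days in phenol red-free medium with 10% charcoal-stripped FBS, given 10.0nM ICI-182,780 (final), then treated with compounds at 15 concentrations for 22hr at 37C; luminescence read with ONE-Glo.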

Measured: Potency

Chain of Estrogen receptor (Homo sapiens) (P03372 whole entry, looked up): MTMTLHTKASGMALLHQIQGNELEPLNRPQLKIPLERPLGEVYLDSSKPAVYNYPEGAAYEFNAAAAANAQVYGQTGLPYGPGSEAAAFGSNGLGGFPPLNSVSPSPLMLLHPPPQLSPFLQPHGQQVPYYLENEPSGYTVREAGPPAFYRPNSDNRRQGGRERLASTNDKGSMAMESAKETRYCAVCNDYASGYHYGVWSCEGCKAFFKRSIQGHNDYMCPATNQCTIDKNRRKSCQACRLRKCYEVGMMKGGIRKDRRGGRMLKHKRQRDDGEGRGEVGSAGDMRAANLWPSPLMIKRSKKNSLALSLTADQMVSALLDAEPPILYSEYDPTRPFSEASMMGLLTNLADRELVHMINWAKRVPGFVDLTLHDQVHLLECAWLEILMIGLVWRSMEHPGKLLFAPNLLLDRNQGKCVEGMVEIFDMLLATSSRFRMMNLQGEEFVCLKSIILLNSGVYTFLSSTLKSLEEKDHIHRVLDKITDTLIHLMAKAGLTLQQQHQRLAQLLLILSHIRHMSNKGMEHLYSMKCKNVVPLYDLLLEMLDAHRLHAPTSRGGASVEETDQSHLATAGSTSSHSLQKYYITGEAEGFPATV
Chain of Progesterone receptor (Homo sapiens) (P06401 whole entry, looked up): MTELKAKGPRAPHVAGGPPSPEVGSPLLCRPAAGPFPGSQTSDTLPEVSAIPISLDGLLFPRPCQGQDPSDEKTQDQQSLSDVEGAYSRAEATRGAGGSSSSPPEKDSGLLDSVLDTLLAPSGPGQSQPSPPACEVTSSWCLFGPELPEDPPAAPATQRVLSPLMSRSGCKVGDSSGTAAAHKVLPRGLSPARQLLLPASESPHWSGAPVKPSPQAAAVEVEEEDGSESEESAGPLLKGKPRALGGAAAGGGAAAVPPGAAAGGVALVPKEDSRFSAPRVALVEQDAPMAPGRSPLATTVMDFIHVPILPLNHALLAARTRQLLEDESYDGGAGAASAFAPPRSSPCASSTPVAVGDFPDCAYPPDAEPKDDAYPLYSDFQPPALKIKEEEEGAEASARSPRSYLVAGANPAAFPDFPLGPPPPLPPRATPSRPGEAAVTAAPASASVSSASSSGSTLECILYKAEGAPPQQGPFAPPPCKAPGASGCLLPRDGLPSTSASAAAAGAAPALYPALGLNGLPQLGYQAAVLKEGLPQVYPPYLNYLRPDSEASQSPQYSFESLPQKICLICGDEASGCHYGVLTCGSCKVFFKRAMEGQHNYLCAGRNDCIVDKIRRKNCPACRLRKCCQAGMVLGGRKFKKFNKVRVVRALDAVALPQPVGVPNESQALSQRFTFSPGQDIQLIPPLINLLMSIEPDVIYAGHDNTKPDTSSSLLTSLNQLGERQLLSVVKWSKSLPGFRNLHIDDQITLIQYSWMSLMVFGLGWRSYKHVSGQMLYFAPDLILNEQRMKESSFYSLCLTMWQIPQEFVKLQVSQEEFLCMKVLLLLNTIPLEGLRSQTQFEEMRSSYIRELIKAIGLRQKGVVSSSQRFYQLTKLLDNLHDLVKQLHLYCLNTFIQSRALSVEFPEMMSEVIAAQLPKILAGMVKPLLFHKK
Chain of Thyrotropin-releasing hormone receptor (Homo sapiens) (P34981 whole entry, looked up): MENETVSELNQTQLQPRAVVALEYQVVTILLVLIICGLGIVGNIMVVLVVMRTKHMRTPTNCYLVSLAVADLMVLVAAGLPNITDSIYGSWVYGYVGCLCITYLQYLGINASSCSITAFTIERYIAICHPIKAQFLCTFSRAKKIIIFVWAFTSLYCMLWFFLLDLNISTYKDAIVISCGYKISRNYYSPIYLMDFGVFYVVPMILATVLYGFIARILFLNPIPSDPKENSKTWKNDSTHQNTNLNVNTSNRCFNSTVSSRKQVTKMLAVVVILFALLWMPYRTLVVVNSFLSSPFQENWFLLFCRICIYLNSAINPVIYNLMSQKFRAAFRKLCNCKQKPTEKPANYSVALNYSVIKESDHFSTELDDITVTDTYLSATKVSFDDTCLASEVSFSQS
Chain of Thyrotropin receptor (Homo sapiens) (P16473 whole entry, looked up): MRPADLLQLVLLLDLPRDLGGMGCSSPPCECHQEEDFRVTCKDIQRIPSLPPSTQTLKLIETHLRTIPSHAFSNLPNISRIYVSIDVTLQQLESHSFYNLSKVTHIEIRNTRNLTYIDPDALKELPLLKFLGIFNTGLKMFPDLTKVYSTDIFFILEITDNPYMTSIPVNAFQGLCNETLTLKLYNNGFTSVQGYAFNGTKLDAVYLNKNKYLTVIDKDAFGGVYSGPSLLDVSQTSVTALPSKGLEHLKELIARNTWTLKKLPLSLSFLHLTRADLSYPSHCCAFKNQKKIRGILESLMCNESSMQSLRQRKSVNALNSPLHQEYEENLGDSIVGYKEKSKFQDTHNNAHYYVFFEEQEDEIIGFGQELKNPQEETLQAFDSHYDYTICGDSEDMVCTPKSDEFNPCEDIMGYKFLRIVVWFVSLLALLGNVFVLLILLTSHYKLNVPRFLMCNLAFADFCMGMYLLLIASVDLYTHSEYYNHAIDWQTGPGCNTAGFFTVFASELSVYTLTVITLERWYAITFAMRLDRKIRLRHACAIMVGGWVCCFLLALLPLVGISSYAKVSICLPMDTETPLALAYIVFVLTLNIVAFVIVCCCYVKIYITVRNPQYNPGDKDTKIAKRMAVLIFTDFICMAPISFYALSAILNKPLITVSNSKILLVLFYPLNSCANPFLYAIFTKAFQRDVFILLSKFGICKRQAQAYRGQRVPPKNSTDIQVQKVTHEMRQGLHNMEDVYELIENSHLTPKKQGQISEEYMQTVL

CC(C)(c1cc(Br)c(O)c(Br)c1)c1cc(Br)c(O)c(Br)c1
active: [2] 68.3 µM and 68.4 µM | [3] 68.4 µM | [8] 13.6 µM and 17.2 µM | [12] 33.8 µM
not listed: [16] | [17] | [18]
inactive: all other assays above

C=CCCCCCCC=C
not listed: [4] | [5] | [8] | [16] | [17] | [18]
inactive: all other assays above

CCCCCCC(C)OC(=O)COc1nc(F)c(Cl)c(N)c1Cl (configuration not stated)
active: [2] 68.6 µM
not listed: [8] | [15] | [18]
inactive: all other assays above

C/C=C/C(=O)Oc1c(CCCCCC(C)C)cc([N+](=O)[O-])cc1[N+](=O)[O-]
active: [1] 15.4 µM | [2] 30.6 µM | [3] 48.6 µM | [6] 9.69 µM | [8] 19.3 µM | [14] 15.4 µM
inactive: [18] | [4] | [5] | [12] | [13]

CC(C(O)c1ccccc1)N(C)CCOC(c1ccccc1)c1ccccc1 (configuration not stated)
active: [1] 29.8 µM | [2] 29.8 µM | [3] 18.8 µM | [8] 23.7 µM | [14] 29.8 µM
inactive: [4] | [6] | [7] | [10] | [12] | [13]

C/C=C/C=N/NC(=O)c1ccncc1
not listed: [5] | [13] | [18]
inactive: all other assays above

COc1cccc(O)c1
not listed: [4] | [5] | [14]
inactive: all other assays above

NC1(c2ccc(-c3nc4ccn5c(=O)[nH]nc5c4cc3-c3ccccc3)cc2)CCC1
active: [1] 16.8 µM | [2] 1.19 µM | [3] 2.11 µM | [5] 29.8 µM | [14] 26.6 µM
not listed: [6] | [11] | [16] | [17]
inactive: all other assays above

CCCCCCCCCCc1ccccc1
not listed: [4] | [5] | [6] | [12]
inactive: all other assays above

CCC1CCCCC1
not listed: [18]
inactive: all other assays above

CN(C)CCCN1c2ccccc2CCc2ccccc21
21.7 µM (active) and inactive: [17]
inactive: [6] | [10] | [12] | [15]
active: [1] 61.1 µM | [2] 30.6 µM and 23.7 µM | [3] 27.3 µM and 23.7 µM | [14] 30.6 µM and 23.7 µM

NCCCCCCNCCCCCCN
not listed: [4] | [5] | [18]
inactive: all other assays above

CSc1ccc2c(c1)N(CCC1CCCCN1C)c1ccccc1S2 (configuration not stated)
inactive: [4] | [11]
active: [1] 54.3 µM and 29.8 µM | [2] 19.3 µM and 18.8 µM | [3] 15.3 µM and 13.3 µM | [16] 21.6 µM and 23.7 µM | [17] 27.2 µM and 21.1 µM | [10] 54.7 µM | [14] 19.3 µM and 26.6 µM | [15] 30.5 µM
68.3 µM (active) and inactive: [6]

CC(=O)OC1CCCCC1
not listed: [6] | [12] | [14]
inactive: all other assays above

O=C(O)Cc1ccc(OCCNC[C@H](O)c2ccccc2)cc1
not listed: [8] | [12] | [13] | [16] | [17]
inactive: all other assays above
